Tests used:
Test in all cases: DAPPL (digital affinity profiling via proximity ligation, sequencing); 10 mM Tris-HCl pH 7.5, 50 mM NaCl, 1 mM DTT, 4% glycerol, room temperature, 30 min; GST-TFs on glutathione beads, 16-mer random dsDNA library, 0.1% formaldehyde crosslink after washing; high values mean tight binding
FLI1 = molecular target: T1, FLI1 (Homo sapiens, UniProt Q01543 1-452); details: protein: recombinant; tags: N-terminal GST; dsDNA, one strand shown
T1 sequence: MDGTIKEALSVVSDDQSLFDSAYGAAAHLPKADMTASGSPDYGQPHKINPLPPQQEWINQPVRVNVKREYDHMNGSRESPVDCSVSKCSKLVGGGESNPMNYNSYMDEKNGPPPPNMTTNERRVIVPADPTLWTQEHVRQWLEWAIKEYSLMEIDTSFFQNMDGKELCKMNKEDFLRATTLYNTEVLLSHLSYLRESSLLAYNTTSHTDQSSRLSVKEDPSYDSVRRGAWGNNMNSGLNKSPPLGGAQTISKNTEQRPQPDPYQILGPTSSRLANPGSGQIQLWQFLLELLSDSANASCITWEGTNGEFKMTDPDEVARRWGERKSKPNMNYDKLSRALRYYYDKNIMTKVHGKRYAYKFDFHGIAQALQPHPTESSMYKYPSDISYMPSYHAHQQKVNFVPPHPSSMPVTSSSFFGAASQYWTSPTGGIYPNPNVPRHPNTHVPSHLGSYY
How it was run: (§1)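 Human transcription factors fused to GST were expressed in yeast, captured on glutathione beads, given DNA barcodes and pooled with a GST-only negative control. Pools were incubated with 200 nmole of a 16-mer random double-stranded DNA library in Tris/NaCl/DTT/glycerol buffer at room temperature for 30 min. They were then washed, crosslinked with 0.1% formaldehyde, proximity-ligated (BsaI/T4 ligase, 1 h, 37 °C), PCR-amplified and sequenced on an Illumina NextSeq500. Binding signal is each 6-mer's read frequency for a factor divided by its frequency for the GST control.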

ELK1 = molecular target: T2, ELK1 (Homo sapiens, UniProt P19419 1-428); details: protein: recombinant; tags: N-terminal GST; dsDNA, one strand shown
T2 sequence: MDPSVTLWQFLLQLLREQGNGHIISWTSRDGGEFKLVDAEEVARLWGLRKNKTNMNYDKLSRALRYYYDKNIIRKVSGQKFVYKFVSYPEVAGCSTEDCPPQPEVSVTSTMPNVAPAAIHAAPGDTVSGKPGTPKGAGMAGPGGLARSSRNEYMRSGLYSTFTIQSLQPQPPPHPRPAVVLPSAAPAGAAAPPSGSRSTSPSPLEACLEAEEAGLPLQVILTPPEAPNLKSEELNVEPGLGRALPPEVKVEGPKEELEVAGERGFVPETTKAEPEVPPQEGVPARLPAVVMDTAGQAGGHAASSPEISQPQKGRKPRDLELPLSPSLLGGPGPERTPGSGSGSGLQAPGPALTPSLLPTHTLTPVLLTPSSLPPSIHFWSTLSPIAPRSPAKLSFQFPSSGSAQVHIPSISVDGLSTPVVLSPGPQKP
How it was run: as §1

GABPA = molecular target: T3, GABPA (Homo sapiens, UniProt Q06546 1-454); details: protein: recombinant; tags: N-terminal GST; dsDNA, one strand shown
T3 sequence: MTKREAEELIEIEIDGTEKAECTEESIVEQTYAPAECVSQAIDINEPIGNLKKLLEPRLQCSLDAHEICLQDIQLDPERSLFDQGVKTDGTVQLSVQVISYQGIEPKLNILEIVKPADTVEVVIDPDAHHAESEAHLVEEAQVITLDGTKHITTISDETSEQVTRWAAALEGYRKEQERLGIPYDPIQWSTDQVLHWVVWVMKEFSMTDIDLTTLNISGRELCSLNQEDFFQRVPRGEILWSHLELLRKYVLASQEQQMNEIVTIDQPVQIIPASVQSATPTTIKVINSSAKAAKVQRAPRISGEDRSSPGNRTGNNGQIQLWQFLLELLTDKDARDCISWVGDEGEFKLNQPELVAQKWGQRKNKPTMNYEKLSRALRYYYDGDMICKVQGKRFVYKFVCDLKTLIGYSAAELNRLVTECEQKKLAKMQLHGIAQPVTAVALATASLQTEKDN
How it was run: as §1

ERG = molecular target: T4, ERG (Homo sapiens, UniProt P11308 1-479); details: protein: recombinant; tags: N-terminal GST; dsDNA, one strand shown
T4 sequence: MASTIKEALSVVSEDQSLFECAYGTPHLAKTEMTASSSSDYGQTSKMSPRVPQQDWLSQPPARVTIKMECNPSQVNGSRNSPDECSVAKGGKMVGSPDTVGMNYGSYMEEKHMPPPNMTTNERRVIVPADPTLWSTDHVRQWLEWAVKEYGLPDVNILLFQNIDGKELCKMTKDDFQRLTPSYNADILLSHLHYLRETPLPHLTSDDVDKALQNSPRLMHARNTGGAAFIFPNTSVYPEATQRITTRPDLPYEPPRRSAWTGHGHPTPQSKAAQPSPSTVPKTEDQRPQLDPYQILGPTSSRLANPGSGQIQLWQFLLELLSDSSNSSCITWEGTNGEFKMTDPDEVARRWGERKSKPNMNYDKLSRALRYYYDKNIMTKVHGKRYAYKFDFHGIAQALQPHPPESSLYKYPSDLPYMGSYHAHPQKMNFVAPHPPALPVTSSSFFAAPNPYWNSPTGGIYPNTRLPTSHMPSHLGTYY
How it was run: as §1

ELF1 = ELF1 (Homo sapiens, UniProt P32519 1-619); details: protein: recombinant; tags: N-terminal GST; dsDNA, one strand shown
How it was run: as §1

EHF = molecular target: T5, EHF (Homo sapiens, UniProt Q9NZC4 1-300); details: protein: recombinant; tags: N-terminal GST; dsDNA, one strand shown
T5 sequence: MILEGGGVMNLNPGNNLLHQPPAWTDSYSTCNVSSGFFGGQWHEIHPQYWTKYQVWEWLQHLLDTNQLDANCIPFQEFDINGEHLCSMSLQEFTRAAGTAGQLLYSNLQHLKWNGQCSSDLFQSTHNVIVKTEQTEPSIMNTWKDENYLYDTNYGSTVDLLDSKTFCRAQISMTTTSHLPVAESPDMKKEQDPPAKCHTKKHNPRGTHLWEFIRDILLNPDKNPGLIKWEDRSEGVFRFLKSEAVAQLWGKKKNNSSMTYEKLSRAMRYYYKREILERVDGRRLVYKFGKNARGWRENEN
How it was run: as §1

SPI1 = SPI1 (Homo sapiens, UniProt P17947 1-270); details: protein: recombinant; tags: N-terminal GST; dsDNA, one strand shown
How it was run: as §1

SPIB = SPIB (Homo sapiens, UniProt Q01892 1-262); details: protein: recombinant; tags: N-terminal GST; dsDNA, one strand shown
How it was run: as §1

ELK3 = molecular target: T6, ELK3 (Homo sapiens, UniProt P41970 1-407); details: protein: recombinant; tags: N-terminal GST; dsDNA, one strand shown
T6 sequence: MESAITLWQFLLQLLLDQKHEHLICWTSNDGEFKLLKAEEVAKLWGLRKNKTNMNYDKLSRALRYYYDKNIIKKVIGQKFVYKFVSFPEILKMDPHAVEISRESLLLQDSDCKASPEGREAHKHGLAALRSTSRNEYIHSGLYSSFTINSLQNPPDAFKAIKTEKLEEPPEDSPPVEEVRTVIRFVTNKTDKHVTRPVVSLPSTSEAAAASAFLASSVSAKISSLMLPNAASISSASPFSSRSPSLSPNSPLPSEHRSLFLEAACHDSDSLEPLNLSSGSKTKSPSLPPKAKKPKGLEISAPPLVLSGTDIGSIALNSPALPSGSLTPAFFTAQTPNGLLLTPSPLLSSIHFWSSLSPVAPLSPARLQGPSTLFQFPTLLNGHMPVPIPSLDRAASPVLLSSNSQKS
How it was run: as §1

FEV = molecular target: T7, FEV (Homo sapiens, UniProt Q99581 1-238); details: protein: recombinant; tags: N-terminal GST; dsDNA, one strand shown
T7 sequence: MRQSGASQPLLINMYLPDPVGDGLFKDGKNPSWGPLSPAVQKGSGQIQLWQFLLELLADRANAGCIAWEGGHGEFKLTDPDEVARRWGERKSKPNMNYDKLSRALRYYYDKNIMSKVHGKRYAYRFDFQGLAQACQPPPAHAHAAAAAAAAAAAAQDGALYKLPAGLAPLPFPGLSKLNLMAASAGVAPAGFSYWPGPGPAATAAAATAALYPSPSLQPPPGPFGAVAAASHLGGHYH
How it was run: as §1

ETV5 = ETV5 (Homo sapiens, UniProt P41161 1-510); details: protein: recombinant; tags: N-terminal GST; dsDNA, one strand shown
How it was run: as §1

HSF1 = HSF1 (Homo sapiens, UniProt Q00613 1-529); details: protein: recombinant; tags: N-terminal GST; chain copies: 3; dsDNA, one strand shown
How it was run: as §1

SPIC = molecular target: T8, SPIC (Homo sapiens, UniProt Q8N5J4 1-248); details: protein: recombinant; tags: N-terminal GST; dsDNA, one strand shown
T8 sequence: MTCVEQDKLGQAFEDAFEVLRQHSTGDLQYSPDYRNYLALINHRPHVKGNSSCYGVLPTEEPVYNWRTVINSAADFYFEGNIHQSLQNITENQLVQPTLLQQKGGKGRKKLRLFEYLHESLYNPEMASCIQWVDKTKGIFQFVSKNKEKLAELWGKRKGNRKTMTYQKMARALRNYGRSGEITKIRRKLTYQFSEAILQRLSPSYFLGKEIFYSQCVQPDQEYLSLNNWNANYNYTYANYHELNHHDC
How it was run: as §1

ELF4 = ELF4 (Homo sapiens, UniProt Q99607 1-663); details: protein: recombinant; tags: N-terminal GST; dsDNA, one strand shown
How it was run: as §1

ELK4 = molecular target: T9, ELK4 (Homo sapiens, UniProt P28324-2 1-405); details: protein: recombinant; tags: N-terminal GST; dsDNA, one strand shown
T9 sequence: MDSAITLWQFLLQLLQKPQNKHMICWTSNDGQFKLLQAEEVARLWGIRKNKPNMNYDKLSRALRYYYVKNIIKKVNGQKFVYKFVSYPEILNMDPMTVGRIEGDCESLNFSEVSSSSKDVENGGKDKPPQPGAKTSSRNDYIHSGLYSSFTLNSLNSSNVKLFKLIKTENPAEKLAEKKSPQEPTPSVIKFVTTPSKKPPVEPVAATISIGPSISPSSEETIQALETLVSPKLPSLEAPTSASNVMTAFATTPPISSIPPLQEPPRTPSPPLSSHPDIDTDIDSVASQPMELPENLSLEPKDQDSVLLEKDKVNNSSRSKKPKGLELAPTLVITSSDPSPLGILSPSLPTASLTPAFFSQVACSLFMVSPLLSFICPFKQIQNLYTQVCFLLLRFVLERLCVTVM
How it was run: as §1

ETV2 = molecular target: T10, ETV2 (Homo sapiens, UniProt O00321 1-342); details: protein: recombinant; tags: N-terminal GST; dsDNA, one strand shown
T10 sequence: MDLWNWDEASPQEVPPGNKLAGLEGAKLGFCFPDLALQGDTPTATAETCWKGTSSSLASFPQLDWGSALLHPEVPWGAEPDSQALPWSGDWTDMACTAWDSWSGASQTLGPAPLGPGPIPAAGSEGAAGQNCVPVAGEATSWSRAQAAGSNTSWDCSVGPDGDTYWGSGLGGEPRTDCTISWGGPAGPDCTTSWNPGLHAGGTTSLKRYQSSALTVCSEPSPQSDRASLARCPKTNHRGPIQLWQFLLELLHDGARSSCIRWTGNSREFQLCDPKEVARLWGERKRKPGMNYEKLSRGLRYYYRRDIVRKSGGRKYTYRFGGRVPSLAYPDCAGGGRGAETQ
How it was run: as §1

ELF3 = molecular target: T11, ELF3 (Homo sapiens, UniProt P78545 1-371); details: protein: recombinant; tags: N-terminal GST; dsDNA, one strand shown
T11 sequence: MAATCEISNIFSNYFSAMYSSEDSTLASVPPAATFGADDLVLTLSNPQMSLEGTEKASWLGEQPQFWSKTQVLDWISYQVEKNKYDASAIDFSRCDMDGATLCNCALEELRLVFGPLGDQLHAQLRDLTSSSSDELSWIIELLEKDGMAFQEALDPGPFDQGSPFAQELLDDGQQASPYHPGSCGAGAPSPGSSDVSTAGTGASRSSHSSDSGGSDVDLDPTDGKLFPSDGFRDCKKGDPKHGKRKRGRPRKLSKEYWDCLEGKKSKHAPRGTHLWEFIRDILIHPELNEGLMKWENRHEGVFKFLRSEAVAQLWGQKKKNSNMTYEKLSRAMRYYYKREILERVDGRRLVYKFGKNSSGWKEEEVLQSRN
How it was run: as §1

CRX = CRX (Homo sapiens, UniProt O43186 1-299); details: protein: recombinant; tags: N-terminal GST; dsDNA, one strand shown
How it was run: as §1

ETV1 = ETV1 (Homo sapiens, UniProt P50549 1-477); details: protein: recombinant; tags: N-terminal GST; dsDNA, one strand shown
How it was run: as §1

Chain of HSF1 (Q00613 whole entry): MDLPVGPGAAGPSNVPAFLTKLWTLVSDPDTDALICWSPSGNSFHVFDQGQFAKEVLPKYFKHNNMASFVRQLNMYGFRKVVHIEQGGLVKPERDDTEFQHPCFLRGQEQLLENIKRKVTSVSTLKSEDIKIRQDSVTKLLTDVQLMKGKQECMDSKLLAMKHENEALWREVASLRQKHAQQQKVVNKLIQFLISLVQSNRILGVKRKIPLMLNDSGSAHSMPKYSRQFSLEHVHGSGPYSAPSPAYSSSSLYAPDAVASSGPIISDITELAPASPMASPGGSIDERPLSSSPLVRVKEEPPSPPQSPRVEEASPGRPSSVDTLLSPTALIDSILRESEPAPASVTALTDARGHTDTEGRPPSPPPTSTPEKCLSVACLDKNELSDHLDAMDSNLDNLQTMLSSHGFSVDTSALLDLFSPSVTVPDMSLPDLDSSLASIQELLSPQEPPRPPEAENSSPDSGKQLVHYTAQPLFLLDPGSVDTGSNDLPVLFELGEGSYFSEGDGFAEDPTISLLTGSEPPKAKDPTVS
Chain of ETV5 (P41161 whole entry): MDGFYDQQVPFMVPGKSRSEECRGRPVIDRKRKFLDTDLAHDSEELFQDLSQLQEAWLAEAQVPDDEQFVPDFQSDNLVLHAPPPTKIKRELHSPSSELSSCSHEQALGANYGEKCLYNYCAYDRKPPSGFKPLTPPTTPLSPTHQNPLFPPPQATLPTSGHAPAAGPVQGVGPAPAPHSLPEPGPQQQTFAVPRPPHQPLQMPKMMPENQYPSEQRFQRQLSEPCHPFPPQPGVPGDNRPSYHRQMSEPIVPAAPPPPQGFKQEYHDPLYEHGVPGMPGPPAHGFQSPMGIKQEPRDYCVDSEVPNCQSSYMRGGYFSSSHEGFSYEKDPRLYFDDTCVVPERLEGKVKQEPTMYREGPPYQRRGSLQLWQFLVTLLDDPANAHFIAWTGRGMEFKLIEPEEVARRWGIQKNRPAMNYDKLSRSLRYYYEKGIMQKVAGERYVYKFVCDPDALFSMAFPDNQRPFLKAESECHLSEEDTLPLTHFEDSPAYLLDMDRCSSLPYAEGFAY
Chain of SPIB (Q01892 whole entry): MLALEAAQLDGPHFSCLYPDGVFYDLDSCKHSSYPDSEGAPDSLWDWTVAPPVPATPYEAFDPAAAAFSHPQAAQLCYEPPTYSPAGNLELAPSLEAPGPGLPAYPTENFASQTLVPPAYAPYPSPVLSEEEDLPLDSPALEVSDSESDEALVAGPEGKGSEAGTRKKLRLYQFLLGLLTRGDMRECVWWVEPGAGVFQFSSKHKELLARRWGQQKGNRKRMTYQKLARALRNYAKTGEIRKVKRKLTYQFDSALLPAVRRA
Chain of ELF4 (Q99607 whole entry): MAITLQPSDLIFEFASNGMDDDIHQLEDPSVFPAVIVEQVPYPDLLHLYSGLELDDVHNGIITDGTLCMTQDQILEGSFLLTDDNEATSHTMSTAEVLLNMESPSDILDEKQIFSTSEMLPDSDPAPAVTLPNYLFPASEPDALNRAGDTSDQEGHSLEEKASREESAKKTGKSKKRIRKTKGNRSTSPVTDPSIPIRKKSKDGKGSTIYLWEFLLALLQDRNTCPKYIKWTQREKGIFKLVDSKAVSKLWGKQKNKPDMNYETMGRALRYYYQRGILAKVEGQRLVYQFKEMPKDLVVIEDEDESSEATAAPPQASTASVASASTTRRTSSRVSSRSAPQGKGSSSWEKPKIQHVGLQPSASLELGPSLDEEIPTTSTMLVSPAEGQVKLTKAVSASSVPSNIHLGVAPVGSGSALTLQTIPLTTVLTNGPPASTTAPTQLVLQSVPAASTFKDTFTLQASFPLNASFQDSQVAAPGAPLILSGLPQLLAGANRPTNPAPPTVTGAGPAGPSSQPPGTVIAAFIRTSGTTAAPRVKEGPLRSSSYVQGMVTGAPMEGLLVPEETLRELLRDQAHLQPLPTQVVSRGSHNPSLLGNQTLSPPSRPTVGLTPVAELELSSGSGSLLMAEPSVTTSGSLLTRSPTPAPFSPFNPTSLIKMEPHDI
Chain of ELF1 (P32519 whole entry): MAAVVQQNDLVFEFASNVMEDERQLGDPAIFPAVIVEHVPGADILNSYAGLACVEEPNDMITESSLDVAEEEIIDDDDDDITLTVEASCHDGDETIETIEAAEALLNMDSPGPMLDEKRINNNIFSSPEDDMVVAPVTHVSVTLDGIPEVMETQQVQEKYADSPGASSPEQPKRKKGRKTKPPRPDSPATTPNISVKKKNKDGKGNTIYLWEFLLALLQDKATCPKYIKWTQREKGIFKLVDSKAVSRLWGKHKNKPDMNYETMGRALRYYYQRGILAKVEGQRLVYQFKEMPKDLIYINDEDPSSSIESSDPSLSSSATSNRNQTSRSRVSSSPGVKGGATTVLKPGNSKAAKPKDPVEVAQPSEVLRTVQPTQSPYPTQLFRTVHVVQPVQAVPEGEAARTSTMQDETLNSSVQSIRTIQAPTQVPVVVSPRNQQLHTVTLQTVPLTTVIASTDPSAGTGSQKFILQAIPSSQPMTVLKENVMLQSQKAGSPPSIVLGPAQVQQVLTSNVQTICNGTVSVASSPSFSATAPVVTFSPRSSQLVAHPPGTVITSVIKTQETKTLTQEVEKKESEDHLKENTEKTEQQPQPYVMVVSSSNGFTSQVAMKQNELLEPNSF
Chain of ETV1 (P50549 whole entry): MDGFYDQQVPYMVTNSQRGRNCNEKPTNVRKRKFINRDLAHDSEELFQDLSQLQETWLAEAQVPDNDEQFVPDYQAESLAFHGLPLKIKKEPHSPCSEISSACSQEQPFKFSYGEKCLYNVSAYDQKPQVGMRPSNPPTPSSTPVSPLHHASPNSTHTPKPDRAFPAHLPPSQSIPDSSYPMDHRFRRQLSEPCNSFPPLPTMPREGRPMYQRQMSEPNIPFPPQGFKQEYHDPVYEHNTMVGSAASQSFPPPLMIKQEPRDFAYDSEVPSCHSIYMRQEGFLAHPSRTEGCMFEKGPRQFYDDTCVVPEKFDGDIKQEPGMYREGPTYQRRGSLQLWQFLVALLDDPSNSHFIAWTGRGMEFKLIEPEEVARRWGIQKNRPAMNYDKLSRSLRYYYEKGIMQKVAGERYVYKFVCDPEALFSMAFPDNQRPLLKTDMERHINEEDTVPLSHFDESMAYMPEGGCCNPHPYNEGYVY
Chain of CRX (O43186 whole entry): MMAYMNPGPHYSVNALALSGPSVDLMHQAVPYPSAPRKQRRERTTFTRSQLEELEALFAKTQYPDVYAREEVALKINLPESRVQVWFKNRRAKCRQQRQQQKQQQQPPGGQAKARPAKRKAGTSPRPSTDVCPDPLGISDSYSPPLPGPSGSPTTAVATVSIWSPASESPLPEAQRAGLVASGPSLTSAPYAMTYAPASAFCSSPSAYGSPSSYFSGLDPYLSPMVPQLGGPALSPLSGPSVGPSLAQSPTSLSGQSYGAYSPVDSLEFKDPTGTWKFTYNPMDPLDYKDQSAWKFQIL

## CTTATG
FLI1
  binding signal: 1.52 fold enrichment (6-mer frequency, TF over GST control)
ELK1
  binding signal: 1.56 fold enrichment (6-mer frequency, TF over GST control)
GABPA
  binding signal: 1.4 fold enrichment (6-mer frequency, TF over GST control)
ERG
  binding signal: 1.45 fold enrichment (6-mer frequency, TF over GST control)
ELF1
  binding signal: 1.38 fold enrichment (6-mer frequency, TF over GST control)
EHF
  binding signal: 1.39 fold enrichment (6-mer frequency, TF over GST control)
SPI1
  binding signal: 1.45 fold enrichment (6-mer frequency, TF over GST control)
SPIB
  binding signal: 1.59 fold enrichment (6-mer frequency, TF over GST control)
ELK3
  binding signal: 1.46 fold enrichment (6-mer frequency, TF over GST control)
FEV
  binding signal: 1.35 fold enrichment (6-mer frequency, TF over GST control)
ETV5
  binding signal: 1.5 fold enrichment (6-mer frequency, TF over GST control)
HSF1
  binding signal: 1.64 fold enrichment (6-mer frequency, TF over GST control)
SPIC
  binding signal: 1.33 fold enrichment (6-mer frequency, TF over GST control)
ELF4
  binding signal: 1.49 fold enrichment (6-mer frequency, TF over GST control)
ELK4
  binding signal: 1.55 fold enrichment (6-mer frequency, TF over GST control)
ETV2
  binding signal: 1.37 fold enrichment (6-mer frequency, TF over GST control)
ELF3
  binding signal: 1.45 fold enrichment (6-mer frequency, TF over GST control)
CRX
  binding signal: 2.2 fold enrichment (6-mer frequency, TF over GST control)
ETV1
  binding signal: 1.58 fold enrichment (6-mer frequency, TF over GST control)

— PMC7862700, “An all-to-all approach to the identification of sequence-specific readers for epigenetic DNA modifications on cytosine”
